Measured values as given in PubChem BioAssay AID1159580 (chemical genetic matrix, 2015).
Where “and” joins values, the source holds several entries; their conditions need not be identical. Identical values can stand only once. Hit rate of the full screen: of about 5,500 compounds, about 2,000 (36%) were called active. Inconclusive results (about 18%) are left out. Cut-off read from the data, not from the text of the source: active = normalized growth mostly below about 0.91 (no sharp cut-off); inconclusive = no clear call, values can overlap the other calls; inactive = mostly above about 0.92. The list shows a part of the results.

Assay: chemical genetic growth profiling, strain panel (AID 1159580);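 note: tested at 20 µM; growth read once vehicle control cultures reached saturation at 30 °C; 1 = growth at the plate median or of vehicle wells; lower values mean less growth of the strain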
Settings: growth OD
[1] = S. cerevisiae deletion strains, locus YBR229C, strain ROT2, hits give low values
[2] = S. cerevisiae deletion strains, locus YDL101C, strain DUN1, hits give low values
[3] = S. cerevisiae deletion strains, locus YDR150W, strain NUM1, hits give low values
[4] = S. cerevisiae deletion strains, locus YEL061C, strain CIN8, hits give low values
[5] = S. cerevisiae deletion strains, locus YGR078C, strain PAC10, hits give low values
[6] = S. cerevisiae deletion strains, locus YGR229C, strain SMI1, hits give low values
[7] = S. cerevisiae deletion strains, locus YHR030C, strain SLT2, hits give low values
[8] = S. cerevisiae deletion strains, locus YHR079C, strain IRE1, hits give low values
[9] = S. cerevisiae deletion strains, locus YJL095W, strain BCK1, hits give low values
[10] = S. cerevisiae deletion strains, locus YJR043C, strain POL32, hits give low values
[11] = S. cerevisiae deletion strains, locus YJR066W, strain TOR1, hits give low values
[12] = S. cerevisiae deletion strains, locus YLR039C, strain RIC1, hits give low values
[13] = S. cerevisiae deletion strains, locus YLR113W, strain HOG1, hits give low values
[14] = S. cerevisiae deletion strains, locus YLR262C, strain YPT6, hits give low values
[15] = S. cerevisiae deletion strains, locus YMR307W, strain GAS1, hits give low values
[16] = S. cerevisiae deletion strains, locus YNL128W, strain TEP1, hits give low values
[17] = S. cerevisiae deletion strains, locus YNL183C, strain NPR1, hits give low values
[18] = S. cerevisiae deletion strains, locus YNL322C, strain KRE1, hits give low values
[19] = S. cerevisiae deletion strains, locus YOR231W, strain MKK1, hits give low values
[20] = S. cerevisiae deletion strains, locus YPL055C, strain LGE1, hits give low values
[21] = S. cerevisiae deletion strains, locus YPL256C, strain CLN2, hits give low values
[22] = S. cerevisiae strains, strain wild type, hits give low values
[23] = S. cerevisiae deletion strains, locus YMR263W, strain SAP30, hits give low values
[24] = S. cerevisiae deletion strains, locus YAL013W, strain DEP1, hits give low values
[25] = S. cerevisiae deletion strains, locus YHR087W, strain rtc3, hits give low values
[26] = S. cerevisiae deletion strains, locus YJR075W, strain HOC1, hits give low values
[27] = S. cerevisiae deletion strains, locus YLR058C, strain SHM2 (second series), hits give low values
[28] = S. cerevisiae deletion strains, locus YLR085C, strain ARP6, hits give low values
[29] = S. cerevisiae deletion strains, locus YML094W, strain GIM5, hits give low values
[30] = S. cerevisiae deletion strains, locus YMR219W, strain ESC1, hits give low values
[31] = S. cerevisiae deletion strains, locus YNL153C, strain GIM3, hits give low values
[32] = S. cerevisiae deletion strains, locus YNL298W, strain CLA4 (second series), hits give low values
[33] = S. cerevisiae deletion strains, locus YNR030W, strain Alg12, hits give low values
[34] = S. cerevisiae deletion strains, locus YPL241C, strain CIN2, hits give low values
[35] = S. cerevisiae deletion strains, locus YPR135W, strain CTF4, hits give low values

Measured: normalized growth

Cc1ccc(C(=O)C(C)CN2CCCCC2)cc1 (configuration not stated)
inactive: S. cerevisiae deletion strains, locus YBR021W, strain FUR4, hits give low values 1 | [1] 1.01 | S. cerevisiae deletion strains, locus YCL029C, strain bik1, hits give low values 1.02 | S. cerevisiae deletion strains, locus YDL035C, strain GPR1, hits give low values 1.01 | S. cerevisiae deletion strains, locus YDL074C, strain BRE1, hits give low values 1.01 | [2] 1.01 | S. cerevisiae deletion strains, locus YDL134C, strain PPH21, hits give low values 1.02 | S. cerevisiae deletion strains, locus YDL185W, strain tfp1, hits give low values 1.02 | S. cerevisiae deletion strains, locus YDL192W, strain arf1, hits give low values 1.02 | S. cerevisiae deletion strains, locus YDR101C, strain arx1, hits give low values 0.998 | [3] 1 | S. cerevisiae deletion strains, locus YDR162C, strain NBP2, hits give low values 1.01 | S. cerevisiae deletion strains, locus YDR318W, strain mcm21, hits give low values 1.02 | S. cerevisiae deletion strains, locus YDR388W, hits give low values 1.02 | S. cerevisiae deletion strains, locus YDR502C, strain sam2, hits give low values 1.01 | [4] 1.01 | S. cerevisiae deletion strains, locus YER110C, hits give low values 1.01 | S. cerevisiae deletion strains, locus YER155C, strain BEM2, hits give low values 1.01 | S. cerevisiae deletion strains, locus YER167W, strain BCK2, hits give low values 1.02 | S. cerevisiae deletion strains, locus YGL078C, strain dbp3, hits give low values 1.01 | S. cerevisiae deletion strains, locus YGL086W, strain mad1, hits give low values 1.03 | S. cerevisiae deletion strains, locus YGL248W, strain PDE1, hits give low values 1.01 | [5] 1 | S. cerevisiae deletion strains, locus YGR135W, strain pre9, hits give low values 1 | [6] 0.983 | S. cerevisiae deletion strains, locus YGR252W, strain gcn5, hits give low values 0.987 | [7] 1.01 and 0.991 | S. cerevisiae deletion strains, locus YHR079C, strain IRE1 (second series), hits give low values 1.02 | [8] 0.993 | S. cerevisiae deletion strains, locus YHR094C, strain hxt1, hits give low values 1.01 | S. cerevisiae deletion strains, locus YHR129C, strain ARP1, hits give low values 1.02 | S. cerevisiae deletion strains, locus YHR200W, strain rpn10, hits give low values 1.02 | S. cerevisiae deletion strains, locus YIL066C, strain RNR3, hits give low values 1.01 | S. cerevisiae deletion strains, locus YIL073C, strain SPO22, hits give low values 0.993 | S. cerevisiae deletion strains, locus YIL125W, strain kgd1, hits give low values 1.02 | S. cerevisiae deletion strains, locus YIR030C, strain dcg1, hits give low values 1.01 | [9] 0.973 and 0.966 | S. cerevisiae deletion strains, locus YJL134W, strain LCB3, hits give low values 1.01 | S. cerevisiae deletion strains, locus YJL168C, strain set2, hits give low values 1.02 | S. cerevisiae deletion strains, locus YJL187C, strain SWE1 (second series), hits give low values 1 | [10] 1.02 | [11] 0.907 | S. cerevisiae deletion strains, locus YKL009W, strain mrt4, hits give low values 1.03 | S. cerevisiae deletion strains, locus YKL068W, hits give low values 1.01 | S. cerevisiae deletion strains, locus YKL085W, strain MDH1 (second series), hits give low values 1.03 | S. cerevisiae deletion strains, locus YKL085W, strain MDH1, hits give low values 1.03 | S. cerevisiae deletion strains, locus YKL190W, strain CNB1, hits give low values 1.01 | S. cerevisiae deletion strains, locus YKR001C, strain vps1, hits give low values 1.03 | [12] 0.993 | S. cerevisiae deletion strains, locus YLR058C, strain SHM2, hits give low values 1.02 | S. cerevisiae deletion strains, locus YLR102C, strain apc9, hits give low values 1.01 | [13] 1.01 | [14] 1.02 | S. cerevisiae deletion strains, locus YLR268W, strain sec22, hits give low values 1 | S. cerevisiae deletion strains, locus YLR330W, strain CHS5, hits give low values 1 | S. cerevisiae deletion strains, locus YLR342W, strain FKS1 (second series), hits give low values 0.973 | S. cerevisiae deletion strains, locus YLR371W, strain rom2, hits give low values 1.02 | S. cerevisiae deletion strains, locus YLR418C, strain cdc73, hits give low values 1.02 | S. cerevisiae deletion strains, locus YML016C, strain PPZ1, hits give low values 1.01 | S. cerevisiae deletion strains, locus YML032C, strain rad52, hits give low values 1.01 | S. cerevisiae deletion strains, locus YML124C, strain tub3, hits give low values 1.01 | S. cerevisiae deletion strains, locus YMR078C, strain ctf18, hits give low values 1.02 | S. cerevisiae deletion strains, locus YMR223W, strain ubp8, hits give low values 1.01 | [15] 1.14 | S. cerevisiae deletion strains, locus YNL067W, strain RPL9B, hits give low values 1.01 | [16] 1.03 | [17] 0.899 | S. cerevisiae deletion strains, locus YNL233W, strain BNI4, hits give low values 0.993 | S. cerevisiae deletion strains, locus YNL250W, strain rad50, hits give low values 1.01 | S. cerevisiae deletion strains, locus YNL271C, strain bni1, hits give low values 1.02 | S. cerevisiae deletion strains, locus YNL298W, strain CLA4, hits give low values 1.03 | S. cerevisiae deletion strains, locus YNL307C, strain MCK1, hits give low values 1.03 | [18] 1.01 | S. cerevisiae deletion strains, locus YNR052C, strain pop2, hits give low values 1.02 | S. cerevisiae deletion strains, locus YOL006C, strain TOP1, hits give low values 1 | S. cerevisiae deletion strains, locus YOL012C, strain htz1 0.819 | S. cerevisiae deletion strains, locus YOL147C, strain pex11, hits give low values 1.01 | S. cerevisiae deletion strains, locus YOR061W, strain CKA2, hits give low values 1.02 | S. cerevisiae deletion strains, locus YOR069W, strain VPS5, hits give low values 1 | S. cerevisiae deletion strains, locus YOR136W, strain idh2, hits give low values 1.02 | S. cerevisiae deletion strains, locus YOR144C, strain elg1, hits give low values 1.01 | S. cerevisiae deletion strains, locus YOR184W, strain ser1, hits give low values 1.01 | [19] 0.984 | S. cerevisiae deletion strains, locus YOR316C, strain cot1, hits give low values 1.02 | [20] 1.03 | [21] 0.976 | S. cerevisiae deletion strains, locus YPR119W, strain clb2, hits give low values 1.02 | S. cerevisiae deletion strains, locus YPR141C, strain kar3, hits give low values 1.02 | S. cerevisiae deletion strains, locus YPR163C, strain tif3, hits give low values 1.03 | S. cerevisiae deletion strains, locus YPR167C, strain met16, hits give low values 1.02 | S. cerevisiae deletion strains, strain wtn01, hits give low values 1.01 | [22] 1.01

COc1cc(OC)c(C(=O)CCCN2CCCC2)c(OC)c1
inactive: [7] 1.07 | [8] 1.04 | [9] 1.03 | [11] 0.973 | [13] 1.01 | [17] 0.973 | [19] 1.03 | [21] 1.05

O=C(OCCN1CCCCC1)c1c[nH]c2ccccc12
inactive: S. cerevisiae deletion strains, locus YAL040C, strain CLN3, hits give low values 1 | S. cerevisiae deletion strains, locus YCL061C, strain MRC1 (second series), hits give low values 1.01 | S. cerevisiae deletion strains, locus YDR363W, strain ESC2, hits give low values 0.997 | S. cerevisiae deletion strains, locus YER002W, strain NOP16, hits give low values 1.02 | [5] 1.02 | [6] 0.999 | [23] 0.999 | [15] 1.01 | [16] 1.01 | S. cerevisiae deletion strains, locus YNL175C, strain NOP13, hits give low values 1.01 | S. cerevisiae deletion strains, locus YNL197C, strain WHI3, hits give low values 1 | S. cerevisiae deletion strains, locus YNL224C, strain SQS1, hits give low values 0.994 | S. cerevisiae deletion strains, locus YOR083W, strain WHI5 (second series), hits give low values 1 | [20] 0.997

Cc1cc(C)c(NC(=S)NCCCN2CCOCC2)c(C)c1
inactive: [24] 1 | [1] 1.01 | [2] 0.992 | [3] 0.901 | [4] 1.01 | [5] 1.02 | [7] 1.07 | [25] 1.01 | S. cerevisiae deletion strains, locus YJL187C, strain SWE1, hits give low values 1.01 | [10] 0.986 | [26] 0.999 | [12] 1.03 | [27] 1.01 | [28] 1.05 | [14] 1.02 | [29] 1 | [30] 1 | [23] 1.03 | [31] 0.992 | [32] 1.04 | [18] 1.01 | [33] 1.02 | [20] 0.912 | [34] 0.995 | [35] 1.01

CCCCOc1cc(C(=O)O)ccc1OC
inactive: [24] 0.97 | [1] 0.984 | [2] 0.987 | [3] 0.988 | [4] 1.01 | [5] 0.971 | [6] 1 | [7] 0.999 | [25] 0.977 | [10] 0.985 | [26] 0.962 | [12] 1.02 | [27] 0.979 | [28] 1.01 | [14] 1.04 | [29] 1 | [30] 0.975 | [23] 0.977 | [15] 0.956 | [16] 1.02 | [31] 0.979 | [32] 1.03 | [18] 0.976 | [33] 0.999 | [20] 0.941 | [34] 1.01 | [35] 1.04 | [22] 1.02
